Experimental data as given in ChEMBL document CHEMBL3988442, “University of Dundee, Small-Polar-MMV Screening Library” (2021).
In all, about 48,000 compounds went through this assay and about 13,000 (27%) showed an effect of 50% or more. The list shows a part of the results.

System: Wolbachia pipientis
Assay: Anti-Wolbachia Cell-Based Screen
Assay type: functional
Set-up: scale not given: in the data most compounds retested in dose-response had high values
Conditions: 5 µM

Row | SMILES | Percent Effect [%]
1 | CC(C)c1nnc(N2C[C@@H]3CC[C@H](C2)N(Cc2ccccc2)C3)s1 | 104.2
2 | CC(C1CCN(Cc2ccc(N(C)C)nc2)CC1)N(C)C (configuration not stated) | 14.62
3 | O=C1N(CCC2CCCCC2)CCCC1(O)CNCCc1ccccc1 (configuration not stated) | 4.403
4 | Cc1cc(C(=O)N2CCC(O)(Cn3c(C)cc4ccncc43)CC2)on1 | 79.54
5 | O=C(c1cnc(C2CC2)s1)N1CCCCC1Cn1cccn1 (configuration not stated) | 5.861
6 | COCC(C)(O)CNC(=O)Nc1cccc(OC)c1OC (configuration not stated) | 4.697
7 | CSCC(=O)N1CCOC(c2nc(C(C)(C)C)n[nH]2)C1 (configuration not stated) | 103.9
8 | Cc1nc(CN2C(=O)CC[C@@H]3[C@H]2CCN3C(=O)c2ccccn2)cs1.O=C(O)C(F)(F)F | -0.4991
9 | O=C(CCc1ccc(Cl)s1)N1CCCC(n2cncn2)C1 (configuration not stated) | 2.271
10 | NC(=O)c1cc(C2CCCN(CCOCC(F)(F)F)C2)n[nH]1 (configuration not stated) | -1.839
11 | Cc1nc(C2CCCN(C(=O)c3ccoc3)C2)no1 (configuration not stated) | 101.5
12 | CNC(=O)NC(=O)CN1CCCC(Cc2ccccc2OC)C1 (configuration not stated) | -10.54
13 | COC(=O)c1ccc(N2CCN(C(=O)c3cc(C)on3)C(C)C2)cc1 (configuration not stated) | -4.868
14 | CC(=O)N1CCCCC1c1nc2c(c(N3CCCCC3)n1)CN(C)CC2 (configuration not stated) | -9.745
15 | Br.COc1ccc(OCCc2cc(C3CCN(CC(C)C)C3)n[nH]2)cc1 (configuration not stated) | 140.6
16 | COCCC(=O)N1C[C@@H]2COC[C@]2(COCc2cccnc2)C1 | -10.08
17 | O=C(CCS(=O)(=O)C1CCCC1)NCCc1cccc(O)c1 | 0.8082
18 | O=C(NC[C@H]1OC[C@@H](NCc2ccccn2)[C@@H]1O)N1CCOCC1 | -13.39
19 | COCCc1noc(CN2CCCc3cccc(OC)c32)n1 | 0.4274
20 | CNS(=O)(=O)CCCN1CCCC1c1noc(C2CC2)n1 (configuration not stated) | -1.215
21 | CNS(=O)(=O)c1ccc(CNC(=O)NCC2CCC2)cc1 | -8.591
22 | c1cc(CNCC2Cn3nncc3CO2)cs1 (configuration not stated) | 14.09
23 | O=C(O)C(F)(F)F.O=C(O)[C@]12CCCN(Cc3cccs3)C[C@H]1CN(c1ncccn1)C2 | 1.756
24 | O=C(NCc1cccc(N2CCCCC2=O)c1)[C@@H](O)c1ccccc1 | -1.556
25 | COC(=O)C1CN(CC(=O)Nc2ccccc2Cl)c2ccccc21 (configuration not stated) | 8.149
26 | COC[C@@]12CC[C@@H](N3CCOCC3)C[C@H]1CCN(c1ncccc1Cl)C2 | 19.13

Row | SMILES | Percent Effect [%]
27 | COc1ccc(CC(=O)N2CCCC(n3cc(C)cn3)C2)cc1F (configuration not stated) | -2.795
28 | COc1cccc(-c2cccc(-c3ccn(CC4COCCO4)n3)c2)n1 (configuration not stated) | -14.19
29 | Cc1cccc(CN2C[C@@H]3COC[C@]3(CNC(=O)c3ccsc3)C2)n1.O=C(O)C(F)(F)F.O=C(O)C(F)(F)F | 8.722
30 | CN1CCC(c2cccc(Cc3ccc(C(F)(F)F)cc3)n2)CC1 | 90.57
31 | Cn1cnnc1CNC(=O)C1CCCN(Cc2ccccc2)C1 (configuration not stated) | -10.08
32 | Cc1cc(C(=O)N2CCN(c3nc4ccccc4s3)CC2)no1 | 133.9
33 | Cn1c2ccc(F)cc2c2ncn(CCCN(CCO)CCO)c(=O)c21 | 122.3
34 | O=C(CN1CCCc2cc(F)cc(F)c21)Nc1ccc(Br)cn1 | -2.039
35 | Cc1n[nH]c(=O)c2c(NC(=O)CN3CCOCC3)oc(C)c12 | 3.045
36 | Cn1cc(C(=O)N2CC[C@@H]3[C@@H]2CCN3c2ncc(F)cn2)cn1.O=C(O)C(F)(F)F | 3.256
37 | COc1ccc(C)cc1NC(=O)c1c(C)cn(C)c1CC(=O)O | 106.8
38 | COC(=O)C1(C)CCN(C(=O)NCCc2c(C)[nH]c3ccccc23)C1 (configuration not stated) | -5.132
39 | NC(=O)C1(CCCc2ccccn2)CCCN(c2ncccn2)C1 (configuration not stated) | 87.14
40 | CCOC(=O)N1CCN(C(=O)c2cc(-c3ccccc3F)on2)CC1 | 1.064
41 | CN(C)C(=O)N1CCC[C@]2(C(=O)N(C)C)CN(c3ccccn3)C[C@@H]2C1.O=C(O)C(F)(F)F | 123.8
42 | Cc1cc(NC(=O)N2CCOCC2)nn1-c1ccccc1Cl | -5.01
43 | CN(C)CC(=O)N1CCc2ncnc(-c3ccoc3)c2CC1 | -8.225
44 | CCNC(=O)NC(C)(C)C(=O)NCCc1csc2ccccc12 | 9.687
45 | O=C(Cc1ccccn1)N1CCN(C(=O)CC2CCCCC2)CC1 | 116.9
46 | Cc1c(-c2c(-c3ccccc3)ncn2[C@@H](C(=O)O)[C@H](C)O)cnn1C | -13.76
47 | COC(=O)[C@H]1C[C@@H](O)CCN1S(=O)(=O)c1cc(Cl)ccc1OC | -10.78
48 | Cn1ccnc1CN1CCC2(CC(=O)N(c3cccc(F)c3)C2)C1.O=C(O)C(F)(F)F (configuration not stated) | 10.35
49 | CN(Cc1ccc(OCC(=O)N2CCOCC2)cc1)S(C)(=O)=O | -1.865
50 | Cc1cnnn1Cc1nnn2c1CN(Cc1cccs1)CCC2.O=C(O)C(F)(F)F | -1.131
51 | COC(=O)[C@H]1CCCCN1C(=O)c1cccc(-n2cccn2)c1 | -1.168
52 | COc1ccc2c(c1)C(C(=O)N(C)CCc1scnc1C)CC(=O)N2 (configuration not stated) | 13.25

Row | SMILES | Percent Effect [%]
53 | Cn1nc2c(cc1=O)CN(CC(=O)Nc1ccc(Cl)cn1)CC2 | -5.01
54 | Cc1cc(=O)c(C(=O)N(C)Cc2ccc(Cl)c(F)c2)c[nH]1 | 0.1621
55 | CCN(C)C[C@@H]1CN(Cc2cccc(Cl)c2)C[C@@H]1CO | -21.33
56 | CC(c1cccnc1)N1CCN(CCO)CC1 (configuration not stated) | 9.024
57 | CCC(C)N(Cc1cccnc1)Cc1cc2c(cc1Cl)OCO2 (configuration not stated) | -26.91
58 | COCCc1nc(CN2CC(C)(c3ccccc3)CCC2=O)no1 (configuration not stated) | -5.62
59 | Cc1cc(C(=O)NCCN2CCCC(C)C2)nn1C(C)(C)C (configuration not stated) | 95.43
60 | Cc1cccc(Oc2nccnc2C2CCN(C(=O)C(C)(C)N)CC2)c1 | 110.7
61 | C[C@@H]1CN(c2cc(N3CCC(O)CC3)ncn2)C[C@@]1(O)C1CC1 | -16.8
62 | Cc1nc(C)n(CC2CN(CCC(=O)N3CCCCC3)CCO2)n1 (configuration not stated) | 110.4
63 | CCC(C)NC(=O)NCCC(=O)N1CCN(c2ccccn2)CC1 (configuration not stated) | 129.1
64 | Cn1ncc2c1CCCC2NCc1cccnc1 (configuration not stated) | 87.53
65 | Cc1nc(N2CCOCC2)nc2c1CCN(c1nccs1)CC2 | 1.797
66 | CCc1nnsc1C(=O)NCCn1nc2ccccn2c1=O | 6.254
67 | O=C(NC1CC1)[C@@H]1CCO[C@@H]2CCN(CC3CCC3)C[C@H]21.O=C(O)C(F)(F)F | -19.72
68 | N#Cc1c(F)cccc1NCCCOCC1CCOC1 (configuration not stated) | -17.11
69 | COc1cccc(C(=O)NCc2ccccc2S(=O)(=O)N(C)CCO)c1 | 1.796
70 | O=C(C1CC1)N1CCN(C(=O)C2CC(=O)N(c3ccccc3Br)C2)CC1 (configuration not stated) | 9.914
71 | O=C(c1cscn1)N1C[C@H]2CN(Cc3nccs3)C[C@H]2C1 | -12.17
72 | Nc1ncc2c(n1)CN(C1CCCC1)C2=O | -0.5678
73 | Cc1cnn(CCNCc2csc(-c3cccs3)n2)c1 | -4.856
74 | CSc1nccc(N2CCC(NCCN3CCOCC3)CC2)n1 | -2.784
75 | COCc1nccc(C2CCCN(Cc3ccc(C#N)cc3)C2)n1 (configuration not stated) | -15.32
76 | CC(=O)N1CC(C)CN(Cc2ccon2)c2ccccc21 (configuration not stated) | 7.641
77 | Cn1cc(N2C(=O)CC[C@@H]3[C@H]2CCN3CC2CCOCC2)cn1.O=C(O)C(F)(F)F | 100.5
78 | CN(Cc1ccc(Cl)cc1)C(=O)Nc1cnn(CC(N)=O)c1 | 3.306

Row | SMILES | Percent Effect [%]
79 | COc1cccc(C2C3=C(COC3=O)Nc3[nH]nc(C)c32)c1O (configuration not stated) | 0.9958
80 | COc1cc(CNC(=O)NCc2c(C)cc(C)[nH]c2=O)ccc1C | 1.509
81 | CCC[C@H]1CN(S(=O)(=O)c2ccc(-c3c(C)noc3C)s2)C[C@@H]1N | -6.038
82 | CCc1ccc(CN2CCN(Cc3ncc[nH]3)[C@H]3CS(=O)(=O)C[C@H]32)nc1 | 8.56
83 | CN(C)C(=O)CN1CCC2(CCN(Cc3nccs3)CC2)C1=O.O=C(O)C(F)(F)F | -19.71
84 | CCc1ccc(S(=O)(=O)N2CC3(COC(C)(C)OC3)C2)s1 | -8.267
85 | CNC(=O)NC(=O)C(NCc1ccccc1)c1ccccc1 (configuration not stated) | 7.195
86 | Cc1oncc1C(=O)N1CC[C@H]2[C@H](C[C@@H](CN(C)C)N2CC2CC2)C1.O=C(O)C(F)(F)F.O=C(O)C(F)(F)F | 105.6
87 | CCC(CNC(=O)c1nc(=O)[nH][nH]1)Oc1ccccc1C(F)(F)F (configuration not stated) | -3.223
88 | c1cnc(N2CCC(c3n[nH]c4ncccc34)C2)nc1 (configuration not stated) | 117.8
89 | CC(OCCCNC(=O)c1cccnc1O)c1ccccc1 (configuration not stated) | 95.41
90 | CC(C)(C)CCN1CCN(Cn2nccc2-c2cccnc2)CC1 | -19.45
91 | CCC(=O)N1CCC(c2nnc(Cn3cccn3)n2C2CC2)CC1 | 6.186
92 | O=C(C1CCOC1)N1CCc2ncnc(-c3cccnc3)c2CC1 (configuration not stated) | 8.249
93 | Cc1ccc2nc(C3CCCN(Cc4ccccc4)C3)nc(O)c2c1 (configuration not stated) | 104.3
94 | CCS(=O)(=O)CC(C)N(C)C(=O)NCCc1cccc(F)c1F (configuration not stated) | -8.987
95 | CS(=O)(=O)N1CCCC12CCCN(C(=O)c1ccncc1)C2 (configuration not stated) | -13.2
96 | CN(C)C(=O)COc1ccccc1CN1CCOC2(CCCC2)C1 | 35.78
97 | COC1(CNS(=O)(=O)c2ccccc2Br)CCSC1 (configuration not stated) | -11.32
98 | c1ccc(O[C@H]2COCCN(Cc3c[nH]c4ccccc34)C2)cc1 | 61.61
99 | Cc1nc(C)n(C2CCCN(C(=O)CCc3ccncc3)C2)n1 (configuration not stated) | 4.522
100 | C[C@@H]1CN(CC(C)(C)N2CCOCC2)CC[C@@]1(O)C1CCOCC1 | 4.466
101 | Cc1ccc(CN(C)C(=O)C(C)n2ccnc2C(C)C)o1 (configuration not stated) | 90.15
102 | CN(C)Cc1cc(=O)n2c(n1)CN(C(=O)c1ccc[nH]1)CCC2.O=C(O)C(F)(F)F | 95.26
